# Source: the supplement of paper PMC12636033
# ± gives the standard deviation of the averaged measurements. The full ranking holds about 33,000 sequences; the median of “E-score (rank enrichment, -0.5 to 0.5)” is about -0.0068, and the highest 2% start at about 0.24. For the sample, the highest values were picked, then their nearest neighbours and some sequences at random.
# Test system: muMax20 (Max(13-93) K31hArg/K57hArg, M65Nle)
# Test: PBM 8-mer E-score (E-score (rank enrichment, -0.5 to 0.5)); higher = stronger preferential binding
# Experimental: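 Protein binding microarray (universal PBM chip covering all 10-mers in fixed probe flanks) with chemically synthesized human Max(13-93) bHLH-LZ analogs (not full-length Max) bearing noncanonical residues (hArg, Tha, Aib, Nle at 65) and aromatic Cys staples. Read-out per 8-mer (and its reverse complement): E-score (rank-based enrichment, -0.5 to 0.5) and Z-score of median probe intensity.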
row,Sequence,PBM 8-mer E-score
1,AAACGAGT,0.044 ± 0.013
2,CACTATAA,0.0282 ± 0.15
3,CATGGTTA,0.103 ± 0.0075
4,GGTAAGAA,0.0527 ± 0.1
5,AGTAGGAC,0.103 ± 0.047
6,CATATACC,0.0712 ± 0.07
7,ATACGTGA,0.068 ± 0.019
8,AAATAACA,0.204 ± 0.018
9,AGGCGGAG,-0.00941 ± 0.016
10,CGCAACAC,0.0683 ± 0.035
11,ACGCCATA,0.0949 ± 0.073
12,ACTCCTAT,0.0559 ± 0.1
13,TACGTGAA,0.144 ± 0.01
14,CAAGGCCG,-0.0484 ± 0.016
15,CGTACACG,0.212 ± 0.059
16,TAAGAGAA,-0.0222 ± 0.03
17,AAACTTGA,0.241 ± 0.0031
18,ACGTGAGG,0.111 ± 0.1
19,ACATGTCG,0.189 ± 0.086
20,ATTAGTTA,0.173 ± 0.015
21,GGGCAAAA,-0.107 ± 0.024
22,AACAAACA,0.234 ± 0.022
23,ACGCGTGA,0.148 ± 0.14
24,AATTTATA,0.247 ± 0.059
25,CCACGTCC,-0.0476 ± 0.004

row,Sequence,PBM 8-mer E-score
1,CGAAAATA,0.00928 ± 0.085
2,AACATGTG,0.353 ± 0.042
3,CTAGCGAA,-0.129 ± 0.063
4,AGCTCCCC,-0.0268 ± 0.092
5,AACAATAG,0.0278 ± 0.047
6,GAGATACA,-0.0288 ± 0.04
7,ATCAAAAG,0.0605 ± 0.033
8,CAATAAAA,0.197 ± 0.038
9,TTAATTAA,0.324 ± 0.12
10,GCCCACAC,0.0523 ± 0.0056
11,ATACCCGC,0.07 ± 0.0011
12,CTCTACCC,0.0459 ± 0.077
13,AAATATTC,0.249 ± 0.0014
14,CATGTCTA,0.0944 ± 0.042
15,CACATGAA,0.219 ± 0.014
16,ATACATCA,0.21 ± 0.061
17,GAAGAAAA,0.119 ± 0.022
18,ATACTACA,0.222 ± 0.078
19,TGTATTAA,0.184 ± 0.096
20,ATTCATTG,0.148 ± 0.014
21,ACGCACGC,0.174 ± 0.014
22,AACGAGGT,-0.0494 ± 0.052
23,AACAAGTC,0.141 ± 0.024
24,ACGTGTGG,0.227 ± 0.071
25,ATTAGATG,0.226 ± 0.051

row,Sequence,PBM 8-mer E-score
1,AATACGAA,0.136 ± 0.041
2,ATATAAGA,0.262 ± 0.064
3,AAAACCCC,0.126 ± 0.077
4,AGATATAT,0.176 ± 0.023
5,GCATTAAC,0.0389 ± 0.091
6,GTTAATAA,0.227 ± 0.066
7,CTTCTACC,0.00215 ± 0.038
8,GTCAATGA,0.0559 ± 0.0022
9,AAAGCTAA,-0.00207 ± 0.033
10,ATACTTTC,0.127 ± 0.013
11,CCTACCCC,0.0896 ± 0.026
12,TACATCAA,0.11 ± 0.093
13,GAATACCA,0.121 ± 0.025
14,AATTAATT,0.213 ± 0.015
15,CAATTTCG,0.0689 ± 0.083
16,ATGCGATA,-0.0659 ± 0.018
17,ACGTGGCC,0.114 ± 0.13
18,CATCTTCC,0.14 ± 0.005
19,AATTGGGA,0.239 ± 0.021
20,TATAGTCA,0.246 ± 0.027
21,CGTCTACA,-0.0683 ± 0.077
22,CAAAAACG,0.111 ± 0.068
23,TACAAGAA,0.2 ± 0.064
24,CCATGATA,0.0877 ± 0.047
25,ACGAGTGA,-0.0322 ± 0.14

row,Sequence,PBM 8-mer E-score
1,ATGTTGTA,0.284 ± 0.016
2,CCACGTGG,0.475 ± 0.032
3,CATGGCAC,0.0103 ± 0.037
4,CGAATTTC,0.0312 ± 0.1
5,CGCATAAC,0.153 ± 0.039
6,CGTCTAGC,-0.0301 ± 0.083
7,CTAGTAAC,0.196 ± 0.0053
8,AATATGGA,0.156 ± 0.017
9,TATGAATA,0.159 ± 0.029
10,ACCGCTTA,-0.0621 ± 0.13
11,GAAAACGA,0.0327 ± 0.09
12,TAACTATA,0.303 ± 0.0032
13,CTGAGCTA,-0.17 ± 0.098
14,CACTAGGG,-0.0807 ± 0.033
15,CATATATG,0.259 ± 0.017
16,CCAGCTGC,-0.272 ± 0.12
17,AATAACAT,0.256 ± 0.028
18,GATAATCC,-0.0364 ± 0.011
19,AGGCATGC,0.121 ± 0.03
20,ATGTGTCC,0.0398 ± 0.026
21,ACGTGGTG,0.336 ± 0.015
22,ATATGTGG,0.261 ± 0.098
23,ATACAACA,0.254 ± 0.025
24,ATGTTTAC,0.245 ± 0.073
25,AATTACAA,0.209 ± 0.066

row,Sequence,PBM 8-mer E-score
1,CTCGACGA,-0.142 ± 0.024
2,CCACTGAC,-0.169 ± 0.032
3,AACCAGTT,0.0717 ± 0.038
4,GCATCAGA,0.0605 ± 0.012
5,AACATTGG,-0.0243 ± 0.2
6,GCAGGGCC,-0.171 ± 0.013
7,CGGTAACA,-0.0167 ± 0.022
8,ATTCTTTC,0.176 ± 0.02
9,CTCGAGGA,-0.0146 ± 0.017
10,CCATGTGA,0.268 ± 0.088
11,CAAAGGCC,0.0435 ± 0.035
12,ACCATTAA,0.348 ± 0.021
13,ATTACTAG,-0.00293 ± 0.05
14,ATCAAACA,0.29 ± 0.056
15,CCAATTTA,0.131 ± 0.034
16,ATCAATTG,0.262 ± 0.073
17,ATATTCAT,0.287 ± 0.04
18,CTAGTAAA,0.0505 ± 0.014
19,CATTAATA,0.188 ± 0.011
20,ATCTCCAT,0.0165 ± 0.085
21,ACTACACG,0.149 ± 0.0089
22,ACATGGCG,0.175 ± 0.045
23,CTAGAGCC,-0.187 ± 0.036
24,AGCGTGAG,0.0998 ± 0.075
25,CGAAGCTA,-0.176 ± 0.022

row,Sequence,PBM 8-mer E-score
1,AAAGATCG,-0.152 ± 0.035
2,AACCACGA,0.141 ± 0.09
3,GGGCCCCC,-0.386 ± 0.075
4,ATTAAGTA,0.24 ± 0.02
5,TATGGTAA,0.108 ± 0.0077
6,TATAAACA,0.234 ± 0.022
7,AATATTAG,0.175 ± 0.04
8,CGTGCACG,0.283 ± 0.13
9,TTACATAA,0.24 ± 0.0072
10,GAGCCCTA,-0.14 ± 0.018
11,GAGGATAA,0.0253 ± 0.093
12,TACTACAA,0.286 ± 0.0027
13,ACATACAT,0.243 ± 0.029
14,ACCGTCAA,-0.205 ± 0.0036
15,GCTGTATA,0.192 ± 0.026
16,ATATACTC,0.128 ± 0.077
17,AGACATAT,0.29 ± 0.014
18,ACTCTGAG,-0.217 ± 0.068
19,GCACGTAC,-0.051 ± 0.064
20,TAAATGAA,0.114 ± 0.11
21,GCCGCCCC,-0.0538 ± 0.0099
22,AACATATA,0.286 ± 0.079
23,ACCATGTG,0.359 ± 0.078
24,AATAGGTC,-0.0485 ± 0.14
25,AAAGTCCG,-0.148 ± 0.0098

row,Sequence,PBM 8-mer E-score
1,ATTCACAA,0.247 ± 0.032
2,AGAACGAG,0.133 ± 0.061
3,CCTTTACC,0.023 ± 0.2
4,ATCCCTGG,-0.185 ± 0.058
5,TCACCGCA,-0.0327 ± 0.14
6,AAACCCAT,0.0906 ± 0.057
7,CACCGCTG,-0.316 ± 0.09
8,ACGTGACG,0.271 ± 0.058
9,AGCCTATA,0.25 ± 0.083
10,GGGCCACA,-0.0874 ± 0.078
11,CCATGTAC,0.0415 ± 0.16
12,AGCACGTG,0.436 ± 0.07
13,CCTCATCA,-0.0311 ± 0.07
14,GAACCTCC,-0.133 ± 0.0052
15,AAACACGA,0.194 ± 0.04
16,ATATTAAT,0.238 ± 0.075
17,ACGTGTGA,0.19 ± 0.11
18,CTTTCCTA,-0.0321 ± 0.019
19,GGAGAACC,-0.142 ± 0.092
20,CCAGGCTA,-0.296 ± 0.027
21,CCCAAGTC,-0.185 ± 0.0086
22,ACGCTGAA,-0.171 ± 0.049
23,AGTGTGAT,0.125 ± 0.043
24,AGGGGGCA,-0.0171 ± 0.019
